In the library only some 11% were active in any assay of this set; here they are far more common.
Pf growth 48h: P. falciparum growth inhibition at 48 hours (one generation); P. falciparum luciferase growth in erythrocytes, 48 h; Potency, µM (series often up to 28.7 µM), for the others: at the top dose activity change, negative = inhibition, usual class: inhibitors; 5.9% of 310,000 active
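Parasite viability was followed by luminescence of a genomically integrated firefly luciferase. Cultures held 0.1% parasitemia at 2% hematocrit (final), incubated under 5% CO2 at 37 C.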
AMA1-RON2 inh: AMA1-RON2 (P. falciparum) interaction inhibition. AlphaScreen AMA1-biotinylated RON2 peptide binding. Potency, µM (doses to about 58.2 µM), inactives show top-dose activity change, negative = inhibition, hits mostly inhibitors. 0.2% of 360,000 active;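 also: 0% = vehicle wells and -100% = peptide control; nearly all actives have a fitted effect of over 45% in size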
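AMA1 (3D7) with his tag at 25 nM final met compounds first, then biotinylated RON2 peptide at 25 nM; detection used donor plus acceptor beads, 10 µg/mL apiece, read by AlphaScreen after 30 min at room temperature.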
Pf growth 96h: P. falciparum growth inhibition at 96 hour, primary screen for plastid delayed-death inhibitors | AID 504834 | Potency, µM (highest dose often 28.7 µM), inactives show at the top dose activity change, negative = inhibition, hits mostly inhibitors | 6.9% of 320,000 active | P. falciparum luciferase reporter growth, 96 h
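Cell-based qHTS: luciferase-tagged P. falciparum in erythrocytes (2% hematocrit, 0.05% parasitemia final) incubated with compounds for 96 hours, 37 C, 5% CO2; luciferase detection reagent then added and luminescence measured.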
HCV inh: blocks hepatitis C virus | Potency, µM (top dose mostly 41.8 µM), for inactives: at the highest dose activity change, negative = inhibition, hits mostly inhibitors | Huh7.5.1 HCVcc-Cre infection, luciferase reporter, 44 h | 3.4% of 340,000 active
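Infectious HCV cell culture screen: compound-treated cells (1,000/well, pre-plated 4 h) are infected with HCVcc-Cre at roughly 0.5 moi and grown 44 h. Infection is quantified by luciferase signal after 15 min substrate incubation at room temperature.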
* = called active by the depositor; ? = inconclusive; nt = no result given; ! = not active in a repeat; [ ] = remark or other dose. Calls follow the shape of the dose curve; as a rule, active = well fitted curve in the direction sought with a large enough effect; inconclusive = small, poorly fitted or top-dose-only effect, or another doubt; inactive = no such curve, though single readings can be large; an effect the other way counts as inactive or inconclusive. Unless noted, % is scaled to controls: 0 for no effect and ±100 for the full control effect; potency is read from the fitted curve at half-maximal effect.

SMILES	Pf growth 48h	AMA1-RON2 inh	Pf growth 96h	HCV inh
CC(C)(C)c1ccc(C(=O)NC(=S)N2CCOCC2)cc1	-80%	123%	2.6µM*	11%
Cn1nc(C(F)(F)F)c(C(=O)Nc2ccc(F)cc2F)c1Sc1ccc(Cl)cc1	?	0%	12µM*	-5%
Cc1cccc(CN2CCN(C(=O)CCl)CC2)c1	1.2µM*	27%	0.074µM*	?
Cc1ccc([C@H]2C(C(=O)O)=CCN2S(=O)(=O)c2ccc(C)cc2)cc1	nt	-7%	nt	nt
CCc1ccc(N(C(=O)c2snc(C(N)=O)c2N)C(C(=O)NC2CCCC2)c2ccco2)cc1 (stereo not drawn)	?	2%	6%	?
Cc1ccc(C2CC(c3ccc(Br)cc3)=NN2C(=O)CSC2=NN3CCCC(=O)N=C3S2)cc1 (stereo not drawn)	12µM*	7%	14%	?
CC(Oc1cccc(Cl)c1)C(=O)Nc1ccccc1N1CCCCC1 (stereo not drawn)	5.9µM*	-3%	12µM*	-8%
Fc1cccc(Cl)c1Cn1nnc2c(NCc3ccccn3)ncnc21	?	-3%	?	-16%
Cc1ccc2c(c1)c(/C=C/c1cc[n+](C)cc1)c(C)n2C	0.93µM*	-2%	0.47µM*	10µM*
CCn1c(=O)c2cc(C(=O)NCC(OC)OC)sc2c2ccccc21	10%[0.00184 µM]	13%	1.5µM*	?
Nc1ccn([C@@H]2O[C@H](C(=O)N[C@H](CO)Cc3ccccc3)[C@@H](O)[C@H]2O)c(=O)n1	nt	22%	nt	nt
CC(C)N1CCc2c(sc(NC(=O)CCS(=O)(=O)c3ccccc3)c2C#N)C1	-28%	-16%	?	?
Cc1ccc(CSCC(=O)Nc2ccc(N3CCOCC3)cc2N2CCOCC2)cc1	5.2µM*	2%	?	4%
O=C(OCCc1cc2ccccc2c(=O)o1)c1ccco1	22%	12%	-7%	5%
CC1CCCN(c2sc(S(C)(=O)=O)nc2S(=O)(=O)c2ccc(Cl)cc2)C1 (stereo not drawn)	?	-8%	13µM*	-23%
CC(O)/C=C/c1ccc2ccccc2n1 (stereo not drawn)	-19%	3%	nt	11µM*
CNC(=O)Nc1ccc2snnc2c1	nt	-4%	12µM*	1%
Cc1cc(C)n(-c2ccc(C(=O)Nc3ccc4c(c3)OCO4)cc2)n1	nt	-1%	-16%	?
CCOc1ccc2nc(SCC(=O)Nc3cc4c(cc3C(C)=O)OCO4)[nH]c2c1	-17%	-15%	13µM*	?
Cc1nc2cc(C(F)(F)F)ccc2n1C1CCN(CC(=O)N2CCCC2)CC1	?	-4%	40%	-2%
COCCNC(=O)C1(C)CCCN(CC(=O)c2ccc(OC)cc2)C1 (stereo not drawn)	nt	-1%	nt	nt
CCN(CC)CCCNC1=C(Cl)C(=O)c2ccccc2C1=O	?	-14%	?	3.2µM*
O=C1Cc2cc(S(=O)(=O)Nc3ccc(F)cc3Cl)ccc2N1	22%	-6%	?	2%
O=C(Nc1cccc(C(=O)N2CCN(c3ccccc3)CC2)c1)c1ccco1	-3%	-8%	-11%	1%
O=C(CS(=O)CC(=O)NC12CC3CC(CC(C3)C1)C2)Nc1ccc(F)cc1 (stereo not drawn)	13%	0%	?	-10%
SMILES	Pf growth 48h	AMA1-RON2 inh	Pf growth 96h	HCV inh
C=CCn1c(=O)c2ccc(C(=O)NCc3ccccc3)cc2n(Cc2ccc(C)cc2)c1=O	26%	7%	2.3µM*	2%[8.37 µM]
COc1ccc(C(CNc2ccc(S(C)(=O)=O)cc2[N+](=O)[O-])N(C)C)cc1OC (stereo not drawn)	-15%	54%	-10%	4µM*
COc1ccccc1C(CNC(=O)c1cccc(NS(=O)(=O)c2ccc(C)c(F)c2)c1)N(C)C (stereo not drawn)	?	64%	9.3µM*	-27%
CCCNC(=O)C1(C)CCCN(Cc2ccc(-n3ccnc3)cc2)C1 (stereo not drawn)	nt	3%	nt	nt
CC1=C(C(=O)OCc2ccccc2)C(c2ccc3ccccc3c2)NC(=O)N1CCCCCC(=O)O (stereo not drawn)	?	-3%	10µM*	1%[8.37 µM]
CC(=O)COc1ccc2c(-c3cccc([N+](=O)[O-])c3)cc(=O)oc2c1	5%	0%	?	-29%
CCCCNC(=O)CNC(=S)N(Cc1ccccc1F)C1CCCCC1	156%	-3%	?	-24%
CSC1CCCCC1(O)CSc1nc2c(cc1C#N)CCCC2 (stereo not drawn)	9.3µM*	2%	55%	?
Cc1ccc(C(=O)N[C@@H](C)CN2C3=NC[C@H](C(C)C)N3C[C@H]2Cc2ccc(O)cc2)cc1Br	?	-11%	9.3µM*	-5%
Nc1[nH]c(C(=O)c2ccccc2)c(-c2ccncc2)c1C(=O)NC1CC1	nt	1%	nt	nt
Cc1ccc(S(=O)(=O)N2[C@H](CC(=O)Oc3ccccc3)OC[C@@H]2C(C)C)cc1	nt	-6%	nt	nt
O=[N+]([O-])c1ccc(C(O)CN2CCOCC2)cc1 (stereo not drawn)	1%	19%	48%	8%
CCCCCCC(=O)N1C/C=C\C(c2ccc(OC)cc2)N(Cc2ccc(F)cc2)C(=O)[C@H]1Cc1ccccc1 (stereo partly drawn)	9.3µM*	-2%	7.4µM*	-20%[8.37 µM]
C=CCC(NCc1ccco1)c1ccc(OC)cc1OC (stereo not drawn)	-12%	nt	10µM*	-3%
COc1ccccc1CCC(=O)Nc1ccc(OC)c(S(=O)(=O)N2CCOCC2)c1	-8%	2%[11.6 µM]	?	-3%
COc1ccc(C(C(=O)NC(C)(C)C)N(CCc2ccccc2)C(=O)CCC(=O)Nc2cc(C)on2)cc1 (stereo not drawn)	12µM*	-9%	2%	-16%
CCn1cc([N+](=O)[O-])c(C(=O)N2CCCc3ccccc32)n1	3%	4%	33%	15%
CCN1C(=O)CSc2ccc(C(=O)NCc3ccc(OC)cc3)cc21	nt	2%	2%	-6%
CC(C)(C)OC(=O)NC(CCNC=C1C(=O)OC(C)(C)OC1=O)C(=O)O (stereo not drawn)	23%	3%	8.3µM*	-22%
COc1ccc(C2CC(c3ccc4ccccc4c3)=NN2C(=O)CN2C(=O)CCC2=O)cc1 (stereo not drawn)	9.3µM*	7%	?	-2%
Cc1ccnc(N2C(=O)OC(C)(C)C2(C)O)c1 (stereo not drawn)	14%	2%	8.3µM*	6%
CCc1cc(-c2n[nH]c(C)c2Oc2ccc(C(C)C)cc2)c(O)cc1O	nt	57%	?	7%
CCN1CCN(CCNC(=O)CCc2c(C)c3c(C)nn(-c4ccccc4)c3n(C)c2=O)CC1	?	10%	11%	16µM*
CCc1cc2c(=O)c(-c3ccc4c(c3)OCO4)coc2c(CN(C)C)c1O	9.3µM*	7%	13µM*	-18%
COC(=O)[C@@]1(Cc2ccccc2)[C@H]2c3cc(C(=O)N4CCCC4)n(Cc4ccsc4Br)c3C[C@H]2CN1C(=O)c1ccccc1	?	nt	3.3µM*	4%[8.37 µM]
COCCN(C(C)=O)c1nnc(-c2cnccn2)s1	28%	-11%	2.3µM*	3%
COc1cc(-c2[nH]ncc2CN2CCSCC2)cc(OC)c1OC	?	-21%	?	?
O=C(CN1C(=O)CSc2ccc(S(=O)(=O)N3CCCCC3)cc21)NCc1ccccc1	-15%	11%	4.1µM*	-10%
CCOC(=O)Nc1ccc2nc3n(c(=O)c2c1)CCCCC3	34%	-6%	0%	-24%
